KCNQ2 block: rat KCNQ2 potassium channel inhibitors, primary screen, cell-based, CHO-K1, FluxOR thallium flux, B-score. Potassium voltage-gated channel subfamily KQT member 2 (Rattus norvegicus), O88943. 20 min; hits give low values. B-score at 10 µM. hit rate 1.1% among 310,000. AID 2156, 2009;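 active = fluorescence ratio B-score at most minus 3 library SDs, with starting brightness B-score within 2 library SDs, cut at about -5.5 in these data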
KCNQ2 pot: potentiators of rat KCNQ2 potassium channel; Potassium voltage-gated channel subfamily KQT member 2 (Rattus norvegicus), O88943; CHO-K1 KCNQ2, FluxOR thallium flux fluorescence; hits give high values; B-score at 10 µM; hit rate 0.54% among 310,000; AID 2239, 2010;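 active = fluorescence ratio B-score at least 3 SD of library B-scores, with initial fluorescence B-score within 3 of them, cut at about 5.3 in these data; same plate scores as AID 2156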;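 note: B-score of peak minus minimum over baseline fluorescence ratio after K+ and Tl+ stimulus; positive B-score means potentiation of KCNQ2 with more thallium influx and brighter signal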
Kir21 conf inh: mouse Kir2.1 channel blockers, retest, confirmation, cell-based, FluxOR thallium flux, duplicate | shares compounds with KCNQ2 pot | Kir2.1-expressing cells, FluxOR thallium flux fluorescence; hits give low values | Tl flux remaining, % of negative control (hits give low values), % at 10 µM | hit rate 41% among 2,300;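 active = Primary-screen hit whose thallium flux fell at least 3 control SD below untreated wells in both duplicates, with normal baseline fluorescence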;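 note: 0% = blank wells without stimulus and 100% = stimulated no-compound controls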
HEK293 ctr: parental HEK293 activity in Kir2.1 inhibitor counter-screen. shares compounds with KCNQ2 pot. parental HEK293 cells, FluxOR thallium flux fluorescence; 0% = unstimulated blank wells. FluxOR signal as % of negative control (100 = no effect), % at 10 µM. hit rate 19% among 2,300. AID 2105;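 active = dye signal at least 3 control SD above or below untreated wells in both duplicates, raw fluorescence within 3, either direction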;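 note: percent is based on the flux ratio of peak minus minimum fluorescence over baseline F0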
CHO-K1 ctr: nonspecific thallium flux increase in parental CHO-K1, confirmation, counter-screen for KCNQ2 potentiator project, cell-based, FluxOR thallium flux, duplicate | parental CHO-K1 cells, FluxOR thallium flux fluorescence; zero = vehicle mean+3SD, 100% = vehicle-minus-blank window | shares compounds with KCNQ2 pot | activity increase over 3SD of controls, % at 10 µM | hit rate 43% among 1,200 | AID 2282, 2010;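 active = signal rise of at least 3 SD above the untreated control mean, in both duplicate wells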;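 note: counter screen of KCNQ2 potentiator hits so any rise reflects channel-independent effects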
KCNQ1 sel pot: human KCNQ1 channel potentiation off-target, confirmation, selectivity assay for KCNQ2 potentiator project, cell-based, CHO, FluxOR thallium flux. CHO KCNQ1 stable, FluxOR thallium flux fluorescence; beyond 3SD, as % of vehicle-control signal. AID 2283, 2010. activation over 3SD threshold, % at 10 µM. shares compounds with KCNQ2 pot. hit rate 28% among 1,200;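 active = fluorescence ratio rise of at least 3 SD of vehicle wells above their mean, in both replicate wells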;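 note: 0% = vehicle mean plus 3 SD and 100% = vehicle minus unstimulated blank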
KCNQ2 pot conf: rat KCNQ2 channel potentiators, confirmation, cell-based, CHO, FluxOR thallium flux, duplicate | shares compounds with KCNQ2 pot | AID 2287, 2010 | hit rate 68% among 1,200 | CHO-KCNQ2 cells, FluxOR thallium flux fluorescence | potentiation, less the hit threshold, % at 10 µM;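 active = fluorescence ratio rising 3 SD or more over the vehicle control mean in both replicates, plus primary screen hit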;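 note: peak minus minimum thallium fluorescence divided by baseline after K/Tl stimulus; 0% = vehicle mean plus 3 SD and 100% = vehicle minus unstimulated blank difference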
Kir2-1 sel: mouse Kir2.1 channel activation off-target, confirmation, selectivity assay for KCNQ2 potentiator project, cell-based, HEK293, FluxOR thallium flux; shares compounds with KCNQ2 pot; HEK293 Kir2.1, FluxOR thallium flux fluorescence; activity over 3SD threshold, % at 10 µM; hit rate 2% among 1,200;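 active = fluorescence ratio rise of at least 3 SD above the vehicle-control mean, seen in both replicates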;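 note: 0% = vehicle mean plus 3 SD and 100% = vehicle minus no-stimulus blank window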
KCNQ2 W236L MoA: potentiators of retigabine-insensitive KCNQ2 W236L, mechanism study for KCNQ2 potentiator project, cell-based, rat KCNQ2 W236L, CHO, automated patch clamp | shares compounds with KCNQ2 pot | automated patch clamp current | current increase over 3SD of negative controls (%), hits give high values, % at 25 µM | hit rate 10% among 940;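 active = current increase at least 3 SD of the untreated controls above them in both duplicate recordings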
Target sequence (O88943 whole entry W236L, looked up): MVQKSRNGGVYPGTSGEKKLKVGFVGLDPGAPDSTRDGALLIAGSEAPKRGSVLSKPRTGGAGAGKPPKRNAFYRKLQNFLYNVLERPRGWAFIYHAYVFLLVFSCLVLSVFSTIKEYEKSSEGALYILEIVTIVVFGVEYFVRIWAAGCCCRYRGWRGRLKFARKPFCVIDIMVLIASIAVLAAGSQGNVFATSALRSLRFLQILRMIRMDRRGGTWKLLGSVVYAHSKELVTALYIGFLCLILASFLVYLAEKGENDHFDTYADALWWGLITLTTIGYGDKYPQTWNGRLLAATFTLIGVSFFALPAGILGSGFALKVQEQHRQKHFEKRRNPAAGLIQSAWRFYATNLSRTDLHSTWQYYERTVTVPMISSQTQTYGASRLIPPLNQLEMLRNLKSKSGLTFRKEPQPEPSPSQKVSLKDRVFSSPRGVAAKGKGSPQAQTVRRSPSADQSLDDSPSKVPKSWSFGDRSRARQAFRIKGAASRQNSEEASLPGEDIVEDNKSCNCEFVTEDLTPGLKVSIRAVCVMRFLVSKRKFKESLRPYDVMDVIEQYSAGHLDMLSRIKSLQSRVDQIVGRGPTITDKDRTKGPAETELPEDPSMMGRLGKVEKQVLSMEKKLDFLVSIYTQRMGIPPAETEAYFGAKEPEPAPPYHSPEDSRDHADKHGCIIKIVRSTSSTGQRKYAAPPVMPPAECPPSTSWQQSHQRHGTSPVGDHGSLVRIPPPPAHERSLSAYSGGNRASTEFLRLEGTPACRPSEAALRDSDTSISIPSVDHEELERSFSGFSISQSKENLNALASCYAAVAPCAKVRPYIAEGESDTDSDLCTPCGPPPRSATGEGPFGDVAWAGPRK
* marks the source's active call; other numbers are inactive results; i = inactive; x = no result given. Hits are enriched below; roughly 1.6% of the tested compounds scored in any of these assays.

SMILES | KCNQ2 block | KCNQ2 pot | Kir21 conf inh | HEK293 ctr | others
O=C(CN(Cc1ccco1)C(=O)c1ccc(Cl)cc1)Nc1c(Cl)cc(Cl)cc1Cl | i | x | x | x
CN(Cc1ccc(C#CCCO)cc1)CC1CCCN(CCc2ccc(Cl)cc2)C1 (configuration not stated) | i | x | 40%* | i
COc1cc(OC)c(-c2noc(C(=O)OC(C)(C)C)c2C(=O)OC(C)(C)C)c(OC)c1 | i | x | x | x
CC1CCCCN1C(=O)CN1C(=O)CSc2ccc(S(=O)(=O)N3CCOCC3)cc21 (configuration not stated) | i | x | x | x
CCc1ccc(OCCn2cccn2)cc1 | i | x | x | x
Oc1ccccc1CNc1cccc2cccnc12 | i | x | x | x
Cc1ccc(C)c(OCCC(=O)OCC(=O)Nc2ccc(Cl)cn2)c1 | i | x | x | x
COc1ccccc1C(CNC(=O)C(C)Oc1ccc(Br)cc1)N1CCCC1 (configuration not stated) | i | 0.14 | i | i
CCOc1ccccc1NC(=O)COC(=O)CCOc1cc(C)ccc1C | i | 0.32 | x | x
COc1ccc(S(=O)(=O)Nc2cc(C)ccc2OC)cc1C | i | x | 77%* | i
COCCOCCn1c(/C=C/c2ccccc2)nc2ccccc21 | i | x | x | x
CC(/C=C1\SC(=S)N(NC(=O)c2ccncc2)C1=O)=C\c1ccccc1 | i | 3.2 | x | x
CNS(=O)(=O)/C=C/c1ccccc1 | i | 16* | i | i | CHO-K1 ctr=-4;KCNQ1 sel pot=-28;KCNQ2 pot conf=-16;Kir2-1 sel=-33
COC(=O)c1c(NS(=O)(=O)Cc2ccccc2)sc2c1CCCC2 | i | 13* | i | 236%* | CHO-K1 ctr=110*;KCNQ1 sel pot=-4;KCNQ2 pot conf=45*;Kir2-1 sel=-39;KCNQ2 W236L MoA=i
CC1CCCN(C(C(=O)Nc2ccc3c(c2)OCCO3)c2ccccc2)C1 (configuration not stated) | i | x | x | x
O=c1[nH]c(-c2ccccc2)cs1 | i | 0.01 | x | x
CC(NC(=O)c1ccc(OC2CCN(Cc3ccccn3)CC2)cc1)c1nccs1 (configuration not stated) | i | 0.02 | x | x
CCOc1ccc(N(CC(=O)NC2CCC(C)CC2)S(=O)(=O)c2c(C)noc2C)cc1 (configuration not stated) | i | 0.09 | x | x
O=C(CSc1nnc(C2CCCCC2)o1)Nc1ccccc1Cl | i | x | x | x
C#CCn1c(S(=O)(=O)Cc2ccc(F)cc2)nc(-c2ccccc2)c1-c1ccccc1 | i | x | x | x
COc1ccccc1NC(=O)CC1CCCC1 | i | 0.84 | x | x
CCOC(=O)c1c(S(=O)(=O)NCC(=O)N2CCN(c3ccccc3)CC2)c(C)n(C)c1C | i | x | x | x
N/C(=N\OC(=O)Nc1ccccc1)c1ncc(C(F)(F)F)cc1Cl | i | x | x | x
CC(C)(/C=N/NC(=O)CSCc1ccc(Cl)cc1)CCC#N | i | 0.13 | x | x
Cc1cccc(OCC(=O)Nc2nccs2)c1C | i | 0.04 | x | x
SMILES | KCNQ2 block | KCNQ2 pot | Kir21 conf inh | HEK293 ctr | others
O=C(C1=C[C@H](c2ccccc2)C[C@H](OCc2ccc(CO)cc2)O1)N1CCN(Cc2ccccc2)CC1 | i | x | x | x
C=CCN(c1nc(C)cc(OC)n1)S(=O)(=O)c1ccccc1 | i | x | 55%* | 72%*
CC1CCCC(NC(=O)CNCc2ccccc2F)C1C (configuration not stated) | i | 0.61 | x | x
COc1ccc(N2CCN(c3ncnc4scc(-c5ccc(C)cc5)c34)CC2)cc1 | i | 3.5 | x | x
CC1Cc2ccccc2N1C(=O)CCN1C(=O)C2C3C=CC(C3)C2C1=O (configuration not stated) | i | 0.21 | x | x
CSC(=S)N/N=C(\C)c1ccccc1 | i | 8.7* | i | 288%* | CHO-K1 ctr=-12;KCNQ1 sel pot=-12;KCNQ2 pot conf=26*;Kir2-1 sel=-15;KCNQ2 W236L MoA=9.3%*
COc1cc(C)ccc1OCc1cc(C(=O)N(Cc2nccn2C)C(C)C)no1 | i | 0.77 | x | x
NC(=O)SCC(=O)Nc1cccc(Cl)c1 | i | 7.7* | i | i | CHO-K1 ctr=16*;KCNQ1 sel pot=-6;KCNQ2 pot conf=12*;Kir2-1 sel=-44;KCNQ2 W236L MoA=i
CC(NC(=O)Cc1ccc([N+](=O)[O-])cc1)c1ccc2c(c1)OCO2 (configuration not stated) | i | x | x | x
CC(C)Cc1nc2n[nH]c(N)c2c2c1CCCC2 | i | 2.6 | x | x
O=C(Cc1ccccc1F)Nc1ccc2c(c1)CCC2 | i | 5.2 | x | x
Cn1c([N+](=O)[O-])cnc1N1CCN(c2nncs2)C1=O | i | 2.5 | x | x
CCc1nc(SCC(=O)NCCc2ccccc2)c2c(=O)n(C)c(=O)n(C)c2n1 | i | 0.86 | x | x
O=S(=O)(c1ccc(N2CCC(c3ccc(Cl)cc3)=N2)cc1)N(CCO)CCO | i | 1.8 | x | x
Cc1ccc(CNc2nc3ccccc3n2C)cc1 | i | x | 36%* | i
Cc1cc(N2CCN(C)CC2)ccc1NC(=O)c1cccc(S(=O)(=O)N2CCc3ccccc3C2)c1 | i | x | x | x
O=C(N1CCOCC1)C1(c2ccc(Cl)cc2)CCCC1 | i | x | x | x
CC1Cc2ccccc2N1C(=S)NC(=O)C1(C)CC1(Cl)Cl (configuration not stated) | i | 7.2* | i | 272%* | CHO-K1 ctr=-5;KCNQ1 sel pot=-9;KCNQ2 pot conf=26*;Kir2-1 sel=-14;KCNQ2 W236L MoA=i
CCn1c(=O)c(C(=O)NCc2cccnc2)c(O)c2ccccc21 | i | 1.1 | x | x
CCN(CC)C(=O)c1sc2nc(-c3cccs3)cc(-c3cccs3)c2c1N | i | x | x | x
CC(/C=C1\SC(=S)N(NS(=O)(=O)c2ccccc2)C1=O)=C\c1ccccc1 | i | 12* | i | 260%* | CHO-K1 ctr=0.8*;KCNQ1 sel pot=63*;KCNQ2 pot conf=56*;Kir2-1 sel=-27;KCNQ2 W236L MoA=i
CNc1c(NC(=O)COc2ccc(Cl)cc2)c(=O)oc2ccccc12 | i | x | x | x
